TGFb SMAD3 inh: qHTS for Inhibitors of TGF-b; HepG2 CAGA-GFP TGF-b/SMAD3 reporter, GFP fluorescence, 18 h; TGF-beta stimulated, 500 pg/mL final; Potency, µM (highest dose often 46.1 µM), inactives show at the highest dose activity, negative = inhibition, actives largely listed as inhibitors; 410,000 compounds, 1.2% hits; note: % is set by controls: 0 for no effect and ±100 for the full control effect; nearly all actives have a fitted effect of over 65% in size
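Inhibition was scored as loss of TGF-beta-induced (500 pg/mL final, 18 hours, 37 degrees C) GFP in HEPG2 cells carrying a CAGA-GFP reporter, in DMEM with 1% FBS. Well GFP was summed per cell; Activity was normalised to unstimulated and stimulated DMSO wells, then concentration-response fitting.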
TDP1 cell CPT: qHTS for Inhibitors of human tyrosyl-DNA phosphodiesterase 1 (TDP1): qHTS in cells in presence of CPT | chicken DT40 Tdp1-/-;hTDP1 cells + 20 nM CPT, ATP luminescence, 48 h | Potency, µM (highest dose often 46.2 µM), inactives show at the highest dose activity change, negative = growth inhibition, usual class: inhibitors | 420,000 compounds, 12% hits | AID 686979, 2013; note: % is set by controls: 0 for no effect and ±100 for the full control effect; nearly all actives have a fitted effect of over 55% in size
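Cell growth measured by CellTiter-Glo luminescence after a minimum 48 h, 37 C compound exposure with 20 nM CPT in Tdp1-knockout DT40 cells stably expressing hTDP1, seeded 400/well; qHTS titration format.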
TDP1 cell noCPT: qHTS for Inhibitors of human tyrosyl-DNA phosphodiesterase 1 (TDP1): qHTS in cells in absence of CPT | DT40 Tdp1-/- hTDP1 cells, no CPT, ATP luminescence, 48 h | Potency, µM (series often up to 46.2 µM), without a hit: top-dose activity change, negative = growth inhibition, hits mostly inhibitors | 420,000 compounds, 15% hits | AID 686978, 2013; note: % is set by controls: 0 for no effect and ±100 for the full control effect; nearly all actives have a fitted effect of over 55% in size
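Luminescent ATP content (CellTiter-Glo) served as the growth readout. Knockout chicken DT40 cells expressing human TDP1 were exposed to compounds without camptothecin for a minimum 48 hr at 37 °C.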
ATXN2 expr inh: Primary qHTS for Inhibitors of ATXN expression | HEK-293 ATXN2-luciferase reporter, luminescence, 24 h | Potency, µM (highest dose often 57 µM), without a hit: top-dose activity change, negative = inhibition, actives largely listed as inhibitors | 360,000 compounds, 0.72% hits | AID 1745845, 2022; note: % is set by controls: 0 for no effect and ±100 for the full control effect; nearly all actives have a fitted effect of over 55% in size
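ATXN2-luciferase reporter cells (luciferase flanked by upstream and downstream ATXN2 gene portions) were treated 24 h at 37 °C with compounds at up to 57 uM. SteadyGlo luminescence gave expression; GF-AFC fluorescence gave viability.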
HepG2 viability: qHTS for Inhibitors of TGF-b: Cytotox Counterscreen; 410,000 compounds, 0.76% hits; AID 588856, 2011; Potency, µM (doses to about 46.1 µM), for inactives: at the highest dose activity change, negative = cytotoxicity, actives largely listed as cytotoxic; HepG2 CAGA-GFP viability, ATP luminescence, 18 h
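HepG2 CAGA-GFP cells (1000/well, DMEM with 1% FBS) received compound, then TGF-beta at 500 pg/mL final, and were incubated 18 hours at 37 degrees C. Viability was read by CellTiter-Glo luminescence. Media-only wells were set as complete cell-killing and DMSO as no toxicity.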
ATXN viability: Viability Counterscreen for Primary qHTS for Inhibitors of ATXN expression | S2 cells (HEK-293 line with an ATXN2-luciferase reporter) viability, CellTiter-Fluor protease fluorescence, 24 h | Potency, µM (doses to about 56.7 µM), hits mostly cytotoxic | 400,000 compounds, 0.49% hits; note: nearly all actives have a fitted effect of over 40% in size
* = called active by the depositor; i = inactive; ? = inconclusive; / = no result given; [ ] = another dose, or the depositor's remark. Sampled rows, rich in hits. Any-hit rate of the full collection: about 17%. Calls come from the whole dose curve; as a rule, active = well fitted curve in the direction sought with a large enough effect; inconclusive = small, poorly fitted or top-dose-only effect, or another doubt; inactive = no such curve, though single readings can be large; an effect the other way counts as inactive or inconclusive. Potency is the fitted concentration of half-maximal effect.

SMILES	TGFb SMAD3 inh	TDP1 cell CPT	TDP1 cell noCPT	ATXN2 expr inh	HepG2 viability	ATXN viability
CC(=O)c1c(C)[nH]c(C(=O)OCC(=O)C(C)(C)C)c1C	1%	-14%	-5%	50%	-12%	i
CC(=O)Nc1ccc(S(=O)(=O)N2CCCc3ccccc32)cc1	?	6.5µM*	9.2µM*	-25%	-1%	i
C[C@@H]1CN([C@H](C)CO)C(=O)Cc2cc(NC(=O)Cn3cnnn3)ccc2O[C@@H]1CN(C)Cc1ccc(Cl)c(Cl)c1	?	18µM*	?	-34%	-53%	?
COc1cc2c(cc1OC)/C(=C/C(=O)c1ccc(OC)c([N+](=O)[O-])c1)NCC2	5%	?	18µM*	?	-12%	i
Cc1cccc(C)c1NC(=O)COC(=O)c1ccccc1Nc1ccccc1	0%	?	9.2µM*	-6%	-2%	i
CCOc1cc(/C=N/NC(=O)c2c(-c3ccccc3)noc2C)ccc1O	-1%	-23%	-7%	-4%	-6%	i
O=C1C=CC(=O)N1c1ccc2c(c1)Cc1cc(F)ccc1-2	-6%	1.6µM*	2.1µM*	0%	0%	?
O=C(CCC1CCCC1)NC1CCCCC1	-5%	-7%	-14%	27%	-5%	i
CC(C)C(NS(=O)(=O)c1ccccc1)C(=O)N1CCCCCC1 (centres undefined)	9%	6%	1%	8%	5%	?
Cc1[nH]nc2nc(SCC(=O)NC3CCCCC3)n(-c3ccc(Br)cc3)c(=N)c12	-24%	8.2µM*	6.5µM*	13µM*	6%	20µM*
COc1cc(OC)c(NC(=O)CSc2nc3ccncc3[nH]2)cc1Cl	?	6.5µM*	5.2µM*	-14%	-11%	?
CC(C)(C)OC(=O)NCCCC[C@H](NC(=O)c1[nH]cnc1C(=O)N[C@@H](Cc1ccccc1)C(=O)OC(C)(C)C)C(=O)OC(C)(C)C	?	21µM*	9.2µM*	-24%	-9%	?
Cc1ccc(C)c(CN2CCC(CNC(=O)C(CC(C)C)N3Cc4ccccc4C3=O)CC2)c1 (centres undefined)	?	?	12µM*	/	-33%	/
O=[N+]([O-])c1c(C(Cl)Cl)nn(-c2ccc(Cl)cc2)c1N1CCCCC1	14%	?	16µM*	-4%	-21%	i
CC(C)Oc1ccccc1C1C=C(C(=O)O)Nc2ncnn21 (centres undefined)	-24%	4%	-2%	1%	-38%	i
O=C(c1cccc2ccccc12)N1CCN(S(=O)(=O)c2ccccc2)CC1	1%	?	-7%	/	2%	/
O/N=C/c1ccc2cccc(OCc3ccccc3)c2n1	-22%	-4%	-2%	-3%	-9%	i
O=C(O)CSC1=NS(=O)(=O)c2ccccc21	-7%	?	?	/	-8%	/
COc1ccc(CNC(=O)COC(=O)/C=C/c2cccc(Br)c2)cc1OC	4%	?	-12%	3%	0%	i
Cc1cc(Cl)ccc1OCC(=O)N1CCC(c2nc3ccccc3o2)CC1	?	?	16µM*	/	-23%	/
Cn1nc(-c2ccccc2)c(CSc2ccccc2Cl)c1Cl	21%	?	10µM*	-24%	-31%	i
Cc1cc2c(NCc3ccccc3)ncnc2s1	-15%	?	6.5µM*	-24%	-10%	i
Cc1ccc(NC(=O)CCCn2c(=O)c3cccn3c3ccccc32)c(Cl)c1	-19%	15µM*	12µM*	/	-21%	/
O=C(N/N=C/c1c(O)ccc2ccccc12)c1ccc(CO)nc1	-5%	4.6µM*	4.6µM*	4µM*	-23%	i
O=C(Cn1c(=O)n(Cc2ccc(Cl)cc2)c(=O)c2cccnc21)Nc1ccccc1C(F)(F)F	1%	?	?	-5%	-1%	i
SMILES	TGFb SMAD3 inh	TDP1 cell CPT	TDP1 cell noCPT	ATXN2 expr inh	HepG2 viability	ATXN viability
Cc1ccc(-c2ccc(/C=C3\SC(N4CCOCC4)=NC3=O)o2)cc1	2%	10µM*	9.2µM*	-16%	-29%	/
O=C(COC(=O)c1ccccc1F)NC1CCCC1	6%	2%	-12%	-10%	-2%	i
COc1ccc(/C=C/C(=O)Oc2cccc(/C=N/NC(=O)COc3c(C)cccc3C)c2)cc1	-1%	21µM*	15µM*	-18%	-35%	i
CC1CCCC(NC(=O)C2COc3ccccc3O2)C1C (centres undefined)	?	-20%	?	6%	0%	i
CCSc1nnc(NC(=O)C(C)(C(F)(F)F)C(F)(F)F)s1	-3%	23µM*	18µM*	?	-33%	i
CC(=O)CC(=O)[C@@]1(O)CC[C@@H]2[C@@H]3C=C(C)C4=CC(=O)CC[C@@H]4[C@H]3CC[C@]21C	/	/	/	/	/	i
CCc1nc2c(OCc3cccc(Cl)c3)cccn2c1N(C)C(=O)Nc1ccccc1OC	?	18µM*	23µM*	?	-7%	?
CCOC(=O)c1c(NC(=O)COc2ccc(F)cc2)sc2c1CCC(C)C2 (centres undefined)	4%	-24%	?	-7%	-10%	i
Cc1[nH][nH]c(=O)c1N=Nc1ccc(Br)c(Cl)c1	3%	?	23µM*	20%	-33%	i
N=C1C(c2nc3ccccc3[nH]2)=C(O)CN1c1ccccc1	?	?	23µM*	45%	-5%	i
COC(=O)C1=C(C)N(C)C(=O)/C1=C\c1ccco1	-6%	0%	-20%	-6%	-5%	?
Nc1cc(=O)[nH]c(SCC(=O)Nc2cccc(S(=O)(=O)N3CCCCCC3)c2)n1	7%	-1%	-6%	-1%	-1%	i
COc1ccc(C(=O)N2CCN(c3nc4cc(C)cc(C)c4cc3C#N)CC2)cc1	?	?	18µM*	-29%	-42%	i
OC[C@]1(O)OC[C@@H](O)[C@H](O)[C@@H]1O	/	-27%	0%	1%	/	i

Bioassay records: PubChem BioAssay, National Center for Advancing Translational Sciences (NCATS)
